Measured values taken from PubChem BioAssay AID1159580 (chemical genetic matrix, 2015).
Several values for one entry are separate records, joined by “and”; a condition that tells them apart may be missing. Equal entries are not always repeated. Screen size: about 5,500 compounds; about 2,000 (36%) were called active. About 18% were inconclusive and are not listed. This is one part of the list. Values without a mark were called inactive. Rule as the data show it: active = normalized growth mostly below about 0.91 (no sharp cut-off); inconclusive = no clear call, values can overlap the other calls; inactive = mostly above about 0.92.

Experiment: chemical genetic growth profiling, strain panel (AID 1159580);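 also: tested at 20 µM; growth read once vehicle control cultures reached saturation at 30 °C; 1 = growth at the plate median or of vehicle wells; lower values mean less growth of the strain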
Conditions: growth OD
[1] = S. cerevisiae deletion strains, locus YBR021W, strain FUR4, hits give low values
[2] = S. cerevisiae deletion strains, locus YBR229C, strain ROT2, hits give low values
[3] = S. cerevisiae deletion strains, locus YCL029C, strain bik1, hits give low values
[4] = S. cerevisiae deletion strains, locus YDL035C, strain GPR1, hits give low values
[5] = S. cerevisiae deletion strains, locus YDL074C, strain BRE1, hits give low values
[6] = S. cerevisiae deletion strains, locus YDL101C, strain DUN1, hits give low values
[7] = S. cerevisiae deletion strains, locus YDL185W, strain tfp1, hits give low values
[8] = S. cerevisiae deletion strains, locus YDL192W, strain arf1, hits give low values
[9] = S. cerevisiae deletion strains, locus YDR101C, strain arx1, hits give low values
[10] = S. cerevisiae deletion strains, locus YDR162C, strain NBP2, hits give low values
[11] = S. cerevisiae deletion strains, locus YDR318W, strain mcm21, hits give low values
[12] = S. cerevisiae deletion strains, locus YDR388W, hits give low values
[13] = S. cerevisiae deletion strains, locus YDR502C, strain sam2, hits give low values
[14] = S. cerevisiae deletion strains, locus YEL061C, strain CIN8, hits give low values
[15] = S. cerevisiae deletion strains, locus YER110C, hits give low values
[16] = S. cerevisiae deletion strains, locus YER155C, strain BEM2, hits give low values
[17] = S. cerevisiae deletion strains, locus YER167W, strain BCK2, hits give low values
[18] = S. cerevisiae deletion strains, locus YGL078C, strain dbp3, hits give low values
[19] = S. cerevisiae deletion strains, locus YGL086W, strain mad1, hits give low values
[20] = S. cerevisiae deletion strains, locus YGL248W, strain PDE1, hits give low values
[21] = S. cerevisiae deletion strains, locus YGR135W, strain pre9, hits give low values
[22] = S. cerevisiae deletion strains, locus YGR252W, strain gcn5, hits give low values
[23] = S. cerevisiae deletion strains, locus YHR030C, strain SLT2, hits give low values
[24] = S. cerevisiae deletion strains, locus YHR079C, strain IRE1 (second series), hits give low values
[25] = S. cerevisiae deletion strains, locus YHR094C, strain hxt1, hits give low values
[26] = S. cerevisiae deletion strains, locus YHR129C, strain ARP1, hits give low values
[27] = S. cerevisiae deletion strains, locus YHR200W, strain rpn10, hits give low values
[28] = S. cerevisiae deletion strains, locus YIL066C, strain RNR3, hits give low values
[29] = S. cerevisiae deletion strains, locus YIL073C, strain SPO22, hits give low values
[30] = S. cerevisiae deletion strains, locus YIL125W, strain kgd1, hits give low values
[31] = S. cerevisiae deletion strains, locus YIR030C, strain dcg1, hits give low values
[32] = S. cerevisiae deletion strains, locus YJL095W, strain BCK1, hits give low values
[33] = S. cerevisiae deletion strains, locus YJL134W, strain LCB3, hits give low values
[34] = S. cerevisiae deletion strains, locus YJL168C, strain set2, hits give low values
[35] = S. cerevisiae deletion strains, locus YJL187C, strain SWE1 (second series), hits give low values
[36] = S. cerevisiae deletion strains, locus YJR043C, strain POL32, hits give low values
[37] = S. cerevisiae deletion strains, locus YKL009W, strain mrt4, hits give low values
[38] = S. cerevisiae deletion strains, locus YKL068W, hits give low values
[39] = S. cerevisiae deletion strains, locus YKL085W, strain MDH1 (second series), hits give low values
[40] = S. cerevisiae deletion strains, locus YKL085W, strain MDH1, hits give low values
[41] = S. cerevisiae deletion strains, locus YKR001C, strain vps1, hits give low values
[42] = S. cerevisiae deletion strains, locus YLR039C, strain RIC1, hits give low values
[43] = S. cerevisiae deletion strains, locus YLR058C, strain SHM2, hits give low values
[44] = S. cerevisiae deletion strains, locus YLR102C, strain apc9, hits give low values
[45] = S. cerevisiae deletion strains, locus YLR262C, strain YPT6, hits give low values
[46] = S. cerevisiae deletion strains, locus YLR268W, strain sec22, hits give low values
[47] = S. cerevisiae deletion strains, locus YLR330W, strain CHS5, hits give low values
[48] = S. cerevisiae deletion strains, locus YLR342W, strain FKS1 (second series), hits give low values
[49] = S. cerevisiae deletion strains, locus YLR371W, strain rom2, hits give low values
[50] = S. cerevisiae deletion strains, locus YLR418C, strain cdc73, hits give low values
[51] = S. cerevisiae deletion strains, locus YML016C, strain PPZ1, hits give low values
[52] = S. cerevisiae deletion strains, locus YML032C, strain rad52, hits give low values
[53] = S. cerevisiae deletion strains, locus YML124C, strain tub3, hits give low values
[54] = S. cerevisiae deletion strains, locus YMR078C, strain ctf18, hits give low values
[55] = S. cerevisiae deletion strains, locus YMR223W, strain ubp8, hits give low values
[56] = S. cerevisiae deletion strains, locus YMR307W, strain GAS1, hits give low values
[57] = S. cerevisiae deletion strains, locus YNL067W, strain RPL9B, hits give low values
[58] = S. cerevisiae deletion strains, locus YNL233W, strain BNI4, hits give low values
[59] = S. cerevisiae deletion strains, locus YNL250W, strain rad50, hits give low values
[60] = S. cerevisiae deletion strains, locus YNL271C, strain bni1, hits give low values
[61] = S. cerevisiae deletion strains, locus YNL298W, strain CLA4, hits give low values
[62] = S. cerevisiae deletion strains, locus YNL307C, strain MCK1, hits give low values
[63] = S. cerevisiae deletion strains, locus YNR052C, strain pop2, hits give low values
[64] = S. cerevisiae deletion strains, locus YOL012C, strain htz1
[65] = S. cerevisiae deletion strains, locus YOL147C, strain pex11, hits give low values
[66] = S. cerevisiae deletion strains, locus YOR061W, strain CKA2, hits give low values
[67] = S. cerevisiae deletion strains, locus YOR069W, strain VPS5, hits give low values
[68] = S. cerevisiae deletion strains, locus YOR136W, strain idh2, hits give low values
[69] = S. cerevisiae deletion strains, locus YOR144C, strain elg1, hits give low values
[70] = S. cerevisiae deletion strains, locus YOR184W, strain ser1, hits give low values
[71] = S. cerevisiae deletion strains, locus YOR316C, strain cot1, hits give low values
[72] = S. cerevisiae deletion strains, locus YPR119W, strain clb2, hits give low values
[73] = S. cerevisiae deletion strains, locus YPR141C, strain kar3, hits give low values
[74] = S. cerevisiae deletion strains, locus YPR163C, strain tif3, hits give low values
[75] = S. cerevisiae deletion strains, locus YPR167C, strain met16, hits give low values
[76] = S. cerevisiae deletion strains, strain wtn01, hits give low values

C/C=C/c1ccc(OC)cc1
normalized growth [1]: 0.987
normalized growth [2]: 1.01
normalized growth [3]: 1.02
normalized growth [4]: 1.01
normalized growth [5]: 1.03
normalized growth [6]: 1.03
normalized growth [7]: 1.01
normalized growth [8]: 1.01
normalized growth [9]: 1.02
normalized growth [10]: 1.02
normalized growth [11]: 1
normalized growth [12]: 1
normalized growth [13]: 0.998
normalized growth [14]: 1.01
normalized growth [15]: 1.02
normalized growth [16]: 1.01
normalized growth [17]: 1
normalized growth [18]: 0.999
normalized growth [19]: 1.02
normalized growth [20]: 1.01
normalized growth [21]: 1
normalized growth [22]: 1.01
normalized growth [23]: 1.01 and 0.942
normalized growth [24]: 1.01
normalized growth (S. cerevisiae deletion strains, locus YHR079C, strain IRE1, hits give low values): 0.948
normalized growth [25]: 1.01
normalized growth [26]: 1.01
normalized growth [27]: 1.01
normalized growth [28]: 1.01
normalized growth [29]: 1.03
normalized growth [30]: 1.01
normalized growth [31]: 1.02
normalized growth [32]: 1.03 and 0.941
normalized growth [33]: 1.01
normalized growth [34]: 1.01
normalized growth [35]: 1.03
normalized growth [36]: 1.01
normalized growth (S. cerevisiae deletion strains, locus YJR066W, strain TOR1, hits give low values): 0.902
normalized growth [37]: 1.02
normalized growth [38]: 1
normalized growth [39]: 1.01
normalized growth [40]: 1.01
normalized growth (S. cerevisiae deletion strains, locus YKL190W, strain CNB1, hits give low values): 1.01
normalized growth [41]: 0.998
normalized growth [42]: 1.03
normalized growth [43]: 1.01
normalized growth [44]: 1.01
normalized growth (S. cerevisiae deletion strains, locus YLR113W, strain HOG1, hits give low values): 0.91
normalized growth [45]: 1.05
normalized growth [46]: 1.03
normalized growth [47]: 1.01
normalized growth [48]: 0.986
normalized growth [49]: 1.02
normalized growth [50]: 0.989
normalized growth [51]: 1.01
normalized growth [52]: 0.99
normalized growth [53]: 1.01
normalized growth [54]: 1.01
normalized growth [55]: 1.01
normalized growth [56]: 0.968
normalized growth [57]: 1.03
normalized growth (S. cerevisiae deletion strains, locus YNL183C, strain NPR1, hits give low values): 0.904
normalized growth [58]: 1.02
normalized growth [59]: 1.02
normalized growth [60]: 1
normalized growth [61]: 0.988
normalized growth [62]: 1
normalized growth [63]: 1.01
normalized growth [64]: 0.756
normalized growth [65]: 1.01
normalized growth [66]: 1.01
normalized growth [67]: 1.01
normalized growth [68]: 1.01
normalized growth [69]: 1
normalized growth [70]: 1.01
normalized growth (S. cerevisiae deletion strains, locus YOR231W, strain MKK1, hits give low values): 0.953
normalized growth [71]: 1
normalized growth (S. cerevisiae deletion strains, locus YPL055C, strain LGE1, hits give low values): 1.03
normalized growth (S. cerevisiae deletion strains, locus YPL256C, strain CLN2, hits give low values): 0.927
normalized growth [72]: 1.01
normalized growth [73]: 1.01
normalized growth [74]: 1
normalized growth [75]: 1.01
normalized growth [76]: 1.01

Oc1cc(O)cc(/C=C/c2ccccc2)c1
normalized growth [1]: 1.1
normalized growth [2]: 1
normalized growth [3]: 0.973
normalized growth [4]: 1.01
normalized growth [5]: 0.983
normalized growth [6]: 0.978
normalized growth [7]: 0.959
normalized growth [8]: 0.977
normalized growth [9]: 1.04
normalized growth (S. cerevisiae deletion strains, locus YDR150W, strain NUM1, hits give low values): 0.998
normalized growth [10]: 0.996
normalized growth [11]: 0.965
normalized growth [12]: 0.987
normalized growth [13]: 0.962
normalized growth [14]: 1
normalized growth [15]: 0.977
normalized growth [16]: 0.995
normalized growth [17]: 1.01
normalized growth [18]: 0.953
normalized growth [19]: 0.995
normalized growth [20]: 0.957
normalized growth [21]: 0.921
normalized growth [22]: 0.88
normalized growth [23]: 1
normalized growth [24]: 0.976
normalized growth [25]: 0.987
normalized growth [26]: 0.99
normalized growth [27]: 0.981
normalized growth [28]: 1.01
normalized growth [29]: 0.963
normalized growth [30]: 1.01
normalized growth [31]: 0.983
normalized growth [32]: 0.961
normalized growth [33]: 1.01
normalized growth [34]: 0.974
normalized growth [35]: 0.966
normalized growth [36]: 1.03
normalized growth [37]: 0.964
normalized growth [38]: 0.994
normalized growth [39]: 0.994
normalized growth [40]: 0.994
normalized growth [41]: 0.987
normalized growth [42]: 1.03
normalized growth [43]: 0.996
normalized growth [44]: 0.992
normalized growth [45]: 1.02
normalized growth [46]: 1.02
normalized growth [47]: 0.993
normalized growth [48]: 1.07
normalized growth [49]: 0.933
normalized growth [50]: 0.797 (active)
normalized growth [51]: 0.998
normalized growth [52]: 0.993
normalized growth [53]: 0.982
normalized growth [54]: 0.984
normalized growth [55]: 0.977
normalized growth [56]: 1
normalized growth [57]: 0.968
normalized growth (S. cerevisiae deletion strains, locus YNL128W, strain TEP1, hits give low values): 0.977
normalized growth (S. cerevisiae deletion strains, locus YNL153C, strain GIM3, hits give low values): 0.96
normalized growth [58]: 0.981
normalized growth [59]: 0.935
normalized growth [60]: 0.984
normalized growth [61]: 1.02
normalized growth [62]: 0.991
normalized growth [63]: 0.977
normalized growth (S. cerevisiae deletion strains, locus YOL006C, strain TOP1, hits give low values): 1.15
normalized growth [64]: 1.16
normalized growth [65]: 0.977
normalized growth [66]: 1.01
normalized growth [67]: 0.989
normalized growth [68]: 0.984
normalized growth [69]: 0.999
normalized growth [70]: 1.05
normalized growth [71]: 0.984
normalized growth (S. cerevisiae deletion strains, locus YPL241C, strain CIN2, hits give low values): 1
normalized growth [72]: 0.978
normalized growth [73]: 0.969
normalized growth [74]: 0.99
normalized growth [75]: 0.957
normalized growth [76]: 1
normalized growth (S. cerevisiae strains, strain wild type, hits give low values): 1.01
